Counter-ions that a name gives are not always drawn. ± gives the standard deviation of the averaged measurements.
Tests used:
Molm13 = assay: cell viability relative to DMSO control (bortezomib = 0%); higher = less growth inhibition; details: 10 nM; 72 h
Summary of the method: (§1)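 FLT3-ITD+ acute myeloid leukemia cells were dispensed onto a library of 679 approved and investigational compounds in 384-well plates, at 1000 cells per well in 50 µL and a single 10 nM dose, for 72 h. The screen was run in duplicate. Cell viability was read by CellTiter-Glo luminescence on an EnVision reader. Values were converted to percentages by per-plate linear regression between DMSO-treated cells (100%) and positive-control-treated cells (0%).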

Mv4-11 = assay: as above; details: 10 nM; 72 h
Summary of the method: as §1

Work on `CCC(=O)N1CCN(c2ccc(-n3c(=O)ccc4cnc5ccc(-c6cnc7ccccc7c6)cc5c43)cc2C(F)(F)F)CC1` [Torin 1] yielded a cell viability (Molm13) of 104 ± 4.5% and a cell viability (Mv4-11) of 108 ± 6.9%.

Work on `O=c1cc(-c2cccc3c2Sc2ccccc2S3)oc(N2CCOCC2)c1` yielded a cell viability (Molm13) of 104 ± 4.7% and a cell viability (Mv4-11) of 103 ± 28%.

Compound `O=C1Nc2cc(Br)ccc2/C1=C1/Nc2ccccc2/C1=N\O` has a cell viability (Molm13) of 109 ± 2.3% and a cell viability (Mv4-11) of 91.4 ± 8.7%.

`COc1cc2c(Nc3ccc(NC(=O)c4ccccc4)cc3)ncnc2cc1OCCCN1CCOCC1` gave a cell viability (Molm13) of 87.8 ± 50% and a cell viability (Mv4-11) of 120 ± 19%.

`O=C1C(Cl)=C(NCCN2CCOCC2)C(=O)c2ncccc21` showed a cell viability (Molm13) of 111 ± 23% and a cell viability (Mv4-11) of 121 ± 2.5%.

For `CN(C)CCN(Cc1ccc(Cl)cc1)c1ccccn1` [Chloropyramine hydrochloride], the cell viability (Molm13) was 105 ± 27% and the cell viability (Mv4-11) was 107 ± 12%.

`O=c1ncn2nc(Sc3ccc(F)cc3F)ccc2c1-c1c(Cl)cccc1Cl` was tested, and the cell viability (Molm13) was 89.6 ± 1.7% and the cell viability (Mv4-11) was 108 ± 6.4%.

For `CCOC(=O)c1c2c3c(cccc3[nH]c1=O)C(=O)c1ccccc1-2`, the cell viability (Molm13) was 124 ± 7.7% and the cell viability (Mv4-11) was 103 ± 19%.

For `COc1ccc(S(=O)(=O)Nc2ccccc2CN(C)C/C=C/c2ccc(Cl)cc2)cc1` [KN-92 (hydrochloride)], the cell viability (Molm13) was 129 ± 18% and the cell viability (Mv4-11) was 109 ± 10%.

Compound `COC(=O)c1c2c(c3ccccc3c1O)OC(C)(C)C=C2` [Mollugin] has a cell viability (Molm13) of 98 ± 1.6% and a cell viability (Mv4-11) of 100 ± 7.8%.

`O=Nc1c(-c2c(O)[nH]c3ccccc23)[nH]c2ccccc12` [Indirubin-3'-monoxime] showed a cell viability (Molm13) of 88 ± 13% and a cell viability (Mv4-11) of 80.7 ± 4.5%.

With `CCN1/C(=C/C(C)=O)Sc2ccc(OC)cc21` the cell viability (Molm13) was 106 ± 11% and the cell viability (Mv4-11) was 104 ± 6.5%.

`Nc1n[nH]c(N)c1N=Nc1ccc(O)cc1` was tested, and the cell viability (Molm13) was 117 ± 6.2% and the cell viability (Mv4-11) was 110 ± 14%.

Work on `CC(C)[C@H](CO)Nc1nc(Nc2cccc(Cl)c2)c2ncn(C(C)C)c2n1` [Purvalanol A] yielded a cell viability (Molm13) of 102 ± 7.3% and a cell viability (Mv4-11) of 106 ± 12%.

For `O=C1NC(=O)C(c2ccccc2[N+](=O)[O-])=C1Nc1ccc(O)c(Cl)c1`, the cell viability (Molm13) was 110 ± 9.4% and the cell viability (Mv4-11) was 120 ± 9.7%.

In the case of `C[C@H](NC(=O)/C(C#N)=C/c1cccc(Br)n1)c1ccccc1`, the cell viability (Molm13) is reported as 103 ± 0.31% and the cell viability (Mv4-11) is reported as 99.3 ± 5.6%.

`CS(=O)(=O)c1ccc(-c2cnc(N)c(C(=O)Nc3ccccc3)n2)cc1` gave a cell viability (Molm13) of 83.9 ± 3.9% and a cell viability (Mv4-11) of 93.76 ± 0.24%.

`O=C1NC(=O)C(c2c[nH]c3ccccc23)=C1c1c[nH]c2ccccc12` [Bisindolylmaleimide IV] was tested, and the cell viability (Molm13) was 105 ± 5.2% and the cell viability (Mv4-11) was 100 ± 2.6%.

`COc1cc(N2CCC(N3CCN(C)CC3)CC2)ccc1Nc1ncc(Cl)c(Nc2ccccc2P(C)(C)=O)n1` [Brigatinib] showed a cell viability (Molm13) of 115 ± 41% and a cell viability (Mv4-11) of 108 ± 28%.

In the case of `O=C(Nc1ccc(CN2CCOCC2)cc1)c1ccc(-c2cccc(Cl)c2)o1`, the cell viability (Molm13) is reported as 113 ± 2.9% and the cell viability (Mv4-11) is reported as 120 ± 6%.

For `C#Cc1cccc(Nc2ncnc3cc4c(cc23)OCCOCCOCCO4)c1` [Icotinib], the cell viability (Molm13) was 93.2 ± 10% and the cell viability (Mv4-11) was 97.5 ± 5.9%.

`O=C1NC(=O)/C(=C/c2cccc(C(F)(F)F)c2)S1` gave a cell viability (Molm13) of 112 ± 15% and a cell viability (Mv4-11) of 119 ± 17%.

`CNC(=O)c1ccccc1Nc1nc(Nc2ccc(N3CCOCC3)cc2OC)ncc1Cl` gave a cell viability (Molm13) of 90.55 ± 0.19% and a cell viability (Mv4-11) of 109 ± 5.5%.

With `CCNc1nc(Nc2cc(F)c(C(=O)N3CCOCC3)cc2OC)ncc1C(F)(F)F` the cell viability (Molm13) was 105.79 ± 0.065% and the cell viability (Mv4-11) was 102.3 ± 0.71%.

`N#CC[C@H](C1CCCC1)n1cc(-c2ncnc3[nH]ccc23)cn1` gave a cell viability (Molm13) of 87.6 ± 8.3% and a cell viability (Mv4-11) of 109 ± 4%.

In the case of `Cc1nc(Nc2cnn(C3CCNCC3)c2)nc2c1N(C)C(=O)c1cc3ccccc3cc1N2C`, the cell viability (Molm13) is reported as 95.6 ± 2.2% and the cell viability (Mv4-11) is reported as 104.2 ± 0.14%.

For `CN1CCN(CCCNc2ncc(Cl)c(-c3cc4c(C(=O)NC5CC5)cccc4s3)n2)CC1`, the cell viability (Molm13) was 110 ± 3.6% and the cell viability (Mv4-11) was 109 ± 13%.

Work on `CC(C)=CCc1cc2c(cc1O)oc(=O)c1c3ccc(O)cc3oc21` [Psoralidin] yielded a cell viability (Molm13) of 111 ± 27% and a cell viability (Mv4-11) of 124 ± 22%.

For `COc1cc(OC)c(/C=C/S(=O)(=O)Cc2ccc(OC)c(OP(=O)(O)O)c2)c(OC)c1` [Briciclib], the cell viability (Molm13) was 114 ± 25% and the cell viability (Mv4-11) was 106 ± 11%.

For `Cc1nc(-c2cn3c(n2)-c2ccc(-c4cnn(C(C)(C)C(N)=O)c4)cc2OCC3)n(C(C)C)n1`, the cell viability (Molm13) was 94.6 ± 8.3% and the cell viability (Mv4-11) was 123 ± 5.4%.

Work on `C[C@H]1[C@H](C)CC[C@]2(C(=O)O)CC[C@]3(C)C(=CC[C@@H]4[C@@]5(C)C[C@@H](O)[C@H](O)[C@@](C)(CO)[C@@H]5CC[C@]43C)[C@H]12` [Asiatic acid] yielded a cell viability (Molm13) of 107 ± 22% and a cell viability (Mv4-11) of 103 ± 4.2%.

With `CC(C)(C)c1cc(C=C(C#N)C(N)=S)cc(C(C)(C)C)c1O` the cell viability (Molm13) was 108 ± 5.4% and the cell viability (Mv4-11) was 111 ± 3.4%.

`Cc1cc(NC(=O)c2cccc(NC(=O)/C=C/CN(C)C)c2)ccc1Nc1nccc(-c2cccnc2)n1` gave a cell viability (Molm13) of 92 ± 6.9% and a cell viability (Mv4-11) of 113 ± 5.2%.

`COc1cccc(-c2cc(=O)c3ccccc3o2)c1N` was tested, and the cell viability (Molm13) was 105 ± 10% and the cell viability (Mv4-11) was 103 ± 8.4%.

With `O=C(NCCCNc1nc(Nc2cccc(NC(=O)N3CCCC3)c2)ncc1I)c1cccs1` the cell viability (Molm13) was 95.7 ± 9.5% and the cell viability (Mv4-11) was 97.5 ± 5.3%.

Compound `Cc1ccc(NC(=O)c2cccc(N(C)C)c2)cc1NC(=O)c1ccc(O)cc1` has a cell viability (Molm13) of 94.6 ± 6% and a cell viability (Mv4-11) of 103 ± 5.7%.
